From PubChem
In the library only some 31% were active in any assay of this set; here they are far more common.
CYP2C19 act: increases human CYP2C19 enzyme activity; P33261; recombinant CYP2C19, luciferin-H EGE luminescence; hits give high values; 0 = fully inhibited enzyme, 1 = untreated enzyme; activation factor at 5 µM; 96,000 tested, under 10 active;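 active means activation factor of at least 2 at 5 µM in the primary screen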;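 further: 0 = wells with 2.5 mM tranylcypromine and 1 = vehicle-only wells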
CYP2C9 inhib: inhibitors of human CYP2C9. inhibition, % at 5 µM. P11712. 20% of 96,000 active. CYP2C9 Supersomes, luciferin-H conversion, luminescence;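 active means blocking of liver enzyme CYP2C9 beyond about 50% at 5 µM, limit read from the data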
CYP2C19 inhib: blocks human cytochrome P450 2C19; P33261; CYP2C19 Supersomes, luciferin-H EGE luminescence, 30 min; inhibition, % at 5 µM; 21% of 96,000 active; AID 778;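 active means CYP2C19 inhibition above a set limit at 5 µM in the primary screen, cut at about 50% in these data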;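 further: plate controls were negative control wells for no effect and 2.5 mM tranylcypromine positive control for full effect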
PLAP activator: human PLAP activation. purified PLAP enzyme, luminescent substrate read-out; hits give high values. activation fold at 20 µM. 1.2% of 96,000 active. AID 696; in the data active means activation fold above about 2
CYP2C9 activ: CYP2C9 (human) activation; P11712; recombinant CYP2C9, luciferin-H conversion, luminescence; hits give high values; factor 1 = untreated enzyme, 0 = blocked; activation factor at 5 µM; 1.4% of 96,000 active; AID 1024;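 active means activation factor of 2 or more for CYP2C9 at a 5 µM dose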;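 further: 0 = sulfaphenazole-blocked wells and 1 = vehicle-only wells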
Starred values were filed as active, the others as inactive.

SMILES | CYP2C19 act | CYP2C9 inhib | CYP2C19 inhib | PLAP activator | CYP2C9 activ
CCOC(=O)CSCC(NC(=O)OC(C)(C)C)C(=O)OCC (stereo unspecified) | 0.8 | 6 | 21 | 1 | 0.9
O/N=C1\CCCc2oc3c(c21)CCCC3 | 1.1 | -9 | -9 | 1 | 1.1
CCn1c(COc2cccc(C)c2)nnc1SCC(=O)Nc1cccc(C(=O)O)c1 | 1.2 | 79* | -19 | 1.4 | 0.2
COc1ccc(-n2c(Cc3cccn3C)nnc2SCC(=O)NCc2ccc(F)cc2)cc1 | 0.1 | 40 | 89* | 1.5 | 0.6
COc1ccc2c(c1)C(=NO)c1cc(OC)ccc1-2 | 0.9 | 96* | 5 | 1.3 | 0
CCOC(=O)c1c(C)[nH]c(C)c1C(=O)CSc1nc(N)cc(=O)[nH]1 | 0.8 | 50 | 24 | 1.1 | 0.5
S=c1[nH]nc(Cc2cccc3ccccc23)n1-c1ccccc1 | 0.5 | 90* | 47 | 1.1 | 0.1
Cc1ccc(S(=O)(=O)CCc2nc3ccccc3n2CCC#N)cc1 | 0.5 | -2 | 51* | 0.8 | 1
CC1CN(C(=O)c2cc3c(=O)n4ccccc4nc3s2)CC(C)O1 (stereo unspecified) | 0.9 | 17 | 8 | 0.8 | 0.8
CCN(CC)S(=O)(=O)c1ccc(NC(=O)CCC2CCCCC2)cc1 | 0.2 | 93* | 78* | 2.9* | 0.1
O=C(Nc1ccccc1)OCCOc1ccccc1 | 0.2 | 29 | 85* | 0.7 | 0.7
Cc1ccc(-n2c(Cc3cccn3C)nnc2SCC(=O)NCc2ccc3c(c2)OCO3)cc1 | 0.4 | 84* | 57* | 1.5 | 0.2
CC(C)[C@H](NC(=O)[C@@H]1CSCN1C(=O)OC(C)(C)C)C(=O)NCC1CCC(C(=O)O)CC1 (stereo partly specified) | 1.1 | -18 | -6 | 1 | 1.2
O=C(Nc1cccc(F)c1)N1CC=C(c2ccc(Cl)cc2)CC1 | 0 | 96* | 96* | 1.2 | 0
COCCNC(=O)c1cc(-c2ccccc2OC)on1 | 0.8 | -158 | 24 | 1 | 2.6*
N#Cc1c(NC(=O)C2CC(c3ccccc3Cl)=NO2)sc2c1CCC2 (stereo unspecified) | 0.9 | 50 | 7 | 1.1 | 0.5
CC(=O)NC1(c2ccccc2)CCN(c2nc(C)cc(C)n2)CC1 | 0.1 | 97* | 93* | 1.7 | 0
Clc1ccccc1OCc1nnc(-c2ccccc2Br)o1 | 0.8 | -110 | 18 | 1.1 | 2.1*
Cc1cccc(OCC(=O)N2CCN(C(=O)CCC3CCCC3)CC2)c1 | 0.4 | 51* | 62* | 1.6 | 0.5
COc1ccc(N2CCN(Cc3cc(=O)oc4cc(-c5ccccc5)c(O)cc34)CC2)cc1 | 0.9 | 14 | 12 | 1 | 0.9
O=C(NC1CCN(C(=O)Nc2cccc(F)c2)CC1)C1CCCCC1 | 1 | 3 | 0 | 0.9 | 1
Cc1cccc(N2CCN(C(=O)Cc3ccc(Br)cc3)CC2)c1C | 0.3 | 31 | 70* | 0.9 | 0.7
O=C(CNCC1CCCO1)N1CCCc2ccccc21 (stereo unspecified) | 1.2 | -14 | -16 | 1.1 | 1.1
O=C(CN1C(=O)c2cccc3cccc1c23)N1CCc2ccccc2C1 | 0.4 | -78 | 64* | 1.1 | 1.8
CC1=Nc2ncnn2C(c2ccccc2)/C1=N\O (stereo unspecified) | 0.9 | 8 | 9 | 1 | 0.9
Cc1cc(C)c(COCc2cc(/C=N/O)c(C)cc2C)cc1/C=N/O | 0.6 | 8 | 36 | 1.3 | 0.9
COc1cc2c(cc1OC)C(C(=O)N1CCN(c3ccccn3)CC1)C(c1cccs1)N(C)C2=O (stereo unspecified) | 1 | 9 | 2 | 1.3 | 0.9
Cc1ccc(C(=O)Oc2cccc(NC(=O)c3cccs3)c2)cc1S(=O)(=O)N1CCOCC1 | 0.5 | 58* | 46 | 1.4 | 0.4
Cc1cc(C(=O)Nc2ccc(S(=O)(=O)Nc3nccs3)cc2)c(C)o1 | 1.1 | 26 | -12 | 1.6 | 0.7
CCn1c(CSc2nc3ccccc3s2)nnc1SCC(=O)c1ccc(O)c(O)c1 | 0.6 | 14 | 37 | 0.5 | 0.9
